The panel holds about 83,000 compounds, 20% with a hit somewhere; the sample as a whole holds those more often.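 Note: values are percent growth. 100 is the growth of untreated cells, values between 100 and 0 indicate rising inhibition; between -100 and 0 indicates cell death.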 A number with no mark means an inactive call. The source made the active and inactive calls. Rule for the calls: active = growth percent below 10; inactive = the rest.

The values that follow come from PubChem BioAssay (NCI).

Test in all cases: NCI-60 one-dose screen, 48 h (100 = growth as untreated, 0 = no growth, -100 = all killed)
Holding throughout (conditions): 10 µM

The subject of assay [1] is NCI-H23 lung.
In assay [2] the test system is NCI-H226 lung.
For assay [3], the system named is NCI-H322M lung.
Assay [4] deals with HOP-62 NSCLC.
Assay [5] has as its system NCI-H460 lung.
The subject of assay [6] is HOP-92 NSCLC.
The test system of assay [7] is NCI-H522 lung.
Assay [8] deals with A549/ATCC NSCLC.
In assay [9] the test system is 786-0 renal.
In assay [10] the test system is COLO 205 colon.
For assay [11], the system named is DU-145 prostate.
Assay [12] relates to K-562 leukemia.
The test system of assay [13] is MALME-3M melanoma.
Assay [14] relates to MDA-MB-231 breast.
For assay [15], the system named is RXF 393 renal.
In assay [16] the test system is SF-268 CNS.
The test system of assay [17] is SF-295 CNS.
Assay [18] deals with SF-539 CNS.
Assay [19] deals with UACC-257 melanoma.
Assay [20] relates to M14 melanoma.

Take `[O-][N+](=Nc1cccc(Cl)c1)c1cccc(Cl)c1`: the growth in [1] is 94.5%; in assay [2], 114%; in assay [3], 95.9%; in assay [4], 107%; in assay [5] it was 99%; in [6], 94.1%. For the same compound, the growth in assay [7] was 148%; in [8], 95.1%; in assay [9] it was 109%; in assay [10] it was 116%; in assay [11], 108%; in [12], 133%. Also, the growth in assay [13] was 101%; in assay [14], 102%; in assay [15], 102%; in assay [16], 110%; in assay [17], 104%; in assay [18] it was 92.8%. Moreover, the growth in assay [19] was 117%; in assay [20], 96.4%.

Regarding `O=c1cc(-c2ccccc2)[nH]c2c1CCCC2`, the growth is 32.1% in assay [1]; 54.3% in assay [2]; 50.8% in assay [3]; 28.8% in assay [4]; 7.59% (active) in [5]; 46.7% in assay [6]. Moreover, the growth in assay [7] is 13.6%; in [8] it was 36.6%; in assay [9], 36.4%; in [10], -10.1% (active); in assay [11] it was 21.2%; in assay [12], 23.2%. Besides, the growth in assay [13] was 31.6%; in assay [14], 33.8%; in assay [15] it was -21.7% (active); in assay [16], 57.3%; in assay [17] it was 18.1%; in [18] it was 3.77% (active). Also, the results for the growth in [19] and in assay [20] were 46.9% and 8.23% (active), respectively.

As to `O=[N+]([O-])c1ccc(/C=C/C=C/c2ccccc2)c(Cl)c1`, the growth in assay [1] is 89.8%; in assay [2], 102%; in [3], 96.4%; in assay [4], 105%; in [5], 84.5%; in assay [6], 84.4%. For the same compound, the growth in assay [7] was 80.9%; in assay [8] it was 89.8%; in assay [9], 95.6%; in [10] it was 119%; in assay [11], 109%; in [12] it was 91.8%. Further, the growth in assay [13] is 116%; in assay [14] it was 89.6%; in assay [15], 103%; in [16] it was 111%; in assay [17], 98.7%; in assay [18], 99%. The growth in [19] is 95.1%; in assay [20], 106%.

Take `c1ncc2[nH]cnc2n1`: the growth was 104% in assay [1]; 99.5% in [2]; 85.7% in assay [3]; 104% in assay [4]; 105% in assay [5]; 89.4% in assay [6]. Also, the growth in assay [7] was 89.2%; in assay [8], 86.7%; in assay [9] it was 95.2%; in assay [10], 101%; in assay [11] it was 96.6%; in assay [12], 102%. The growth is 126% in [13]; 111% in [14]; 112% in [15]; 104% in [16]; 116% in assay [17]; 98.3% in [18]. Further, the figures for the growth in [19] and in assay [20] were 87.1% and 97.9%, respectively.

Consider `COC(=O)/C=C\C(=O)OC`, for which the growth in [1] was 106%; in [2], 114%; in assay [3], 125%; in [4], 113%; in [5] it was 111%; in [6], 95.4%. Besides, the growth in [7] is 89.2%; in [8], 100%; in assay [9], 103%; in [10], 118%; in [11], 120%; in [12], 107%. The growth in assay [13] is 139%; in [14] it was 104%; in assay [15], 110%; in [16], 113%; in assay [17], 114%; in assay [18] it was 103%. The growth in assay [19] is 106%; in assay [20], 107%.

For the compound `NC(=O)N/N=C\c1ccco1`, the growth in assay [1] was 108%; in [2], 102%; in [3], 94.1%; in [4] it was 112%; in assay [5], 117%; in assay [6], 102%. Besides, the growth was 92.1% in assay [7]; 110% in assay [8]; 104% in [9]; 119% in assay [10]; 131% in assay [11]; 100% in [12]. The growth in assay [13] was 114%; in assay [14], 110%; in assay [15], 109%; in assay [16], 112%; in [17], 132%; in assay [18], 109%. Further, the figures for the growth in assay [19] and in assay [20] were 85.1% and 104%, respectively.

`O=[N+]([O-])c1ccc(Sc2ccncn2)c([N+](=O)[O-])c1`: the growth in assay [1] is 60%; in assay [2], 55.3%; in assay [3], 106%; in assay [4], 92.4%; in assay [5], 99.3%; in [6], 103%. For the same compound, the growth is -62.2% (active) in assay [7]; 122% in assay [8]; 69.7% in assay [9]; 27% in assay [10]; 85.4% in assay [11]; 26.3% in [12]. The growth in assay [13] was 86.6%; in assay [14], 84.1%; in [15], 81.7%; in [16], 89%; in assay [17], 113%; in assay [18] it was 22.9%. Also, the growth in assay [19] was 64.7%; in [20], 8.79% (active).

Turning to `CCOC(=O)c1cc(/C=C/c2ccc(Cl)cc2Cl)on1`, the growth in assay [1] is 47.4%; in assay [2], 14.9%; in assay [3] it was 81.6%; in assay [4], 81%; in assay [5], 3.82% (active); in assay [6], 100%. The growth in [7] was 54.5%; in assay [8] it was 91.6%; in [9] it was -68.6% (active); in assay [10], 57.4%; in assay [11] it was 30.6%; in [12] it was 5.36% (active). In addition, the growth in [13] is 69.6%; in assay [15], -37.3% (active); in assay [16], 89.1%; in [17], 17.6%; in assay [18], -48.5% (active); in [19] it was 105%. For the same compound, the growth in assay [20] is 56%.
